The assay in a line: Cell Proliferation Assay against the TMD8 Cell Line (Caspase readout at 16 hrs) (AID 651712). The method, boiled down: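 Caspase-Glo luminescence measured apoptosis after a 16 h, 37 C compound exposure of TMD8 cells (500 cells/well, 5% FBS RPMI). DMSO set 0% and bortezomib at 9.2 uM final set 100% activity.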

We go through 2 molecules from PubChem BioAssay (NCATS).

Results filed as inconclusive are left out. The source made the active and inactive calls. The call rests on the fitted dose curve; in most records, active means well fitted activation curve with a large enough effect; inconclusive means small, poorly fitted or top-dose-only effect; inactive means flat fitted curve, though single readings scatter.

`CCN(CC)CCn1c(=O)c(Cc2ccc(OC)cc2)nc2ccccc21`: the call was inactive. With `COc1cc2c(Nc3ccc(Br)cc3F)ncnc2cc1OCC1CCN(C)CC1` the entry was “inactive”.
